The full list was thinned out, with hits kept by preference.
Shiga toxin inh: blocks Shiga toxin action in Vero cells. Vero cells, Shiga toxin protein synthesis inhibition reporter. inhibition, % at 38.7 µM. hit rate 9.2% among 290,000; in the data active means inhibition mostly above about 28%, no sharp cut-off; inactive means mostly below about 43%; further: 0% is about no effect
CHX counter: affects cycloheximide protein synthesis inhibition readout, counter-screen; cell reporter, cycloheximide protein synthesis inhibition counterscreen; max response, %; hit rate 12% among 300,000; AID 2314; in the data active means max response mostly above about 13%, no sharp cut-off; inactive means mostly below about 14%; further: read at 38.3 µM for the half of the compounds with a filed dose; 0% is about no effect
AmpC no deterg: inhibitors of E. coli AmpC beta-lactamase without detergent; Potency, µM (doses to about 57.1 µM), for inactives: top-dose activity change, negative = inhibition, usual class: inhibitors; AmpC nitrocefin hydrolysis, absorbance 480 nm, 0.0001% Triton; hit rate 0.52% among 330,000; AID 485341; P00811;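 further: potency means the concentration at half of the fitted maximal effect; plate controls were no compound for no effect and no enzyme for full effect; nearly all actives have a fitted effect of over 20% in size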
Target sequence (P00811 whole entry, looked up): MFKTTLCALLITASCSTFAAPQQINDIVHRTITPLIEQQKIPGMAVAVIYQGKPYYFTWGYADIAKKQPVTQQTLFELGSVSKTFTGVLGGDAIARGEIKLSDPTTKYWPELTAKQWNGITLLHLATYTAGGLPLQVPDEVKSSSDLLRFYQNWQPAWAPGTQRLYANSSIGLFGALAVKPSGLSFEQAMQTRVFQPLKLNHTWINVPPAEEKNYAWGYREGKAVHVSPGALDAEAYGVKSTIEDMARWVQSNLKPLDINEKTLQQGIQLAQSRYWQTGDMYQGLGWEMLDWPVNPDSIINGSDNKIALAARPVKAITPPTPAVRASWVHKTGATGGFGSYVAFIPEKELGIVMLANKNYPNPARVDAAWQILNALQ
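AmpC (5.3 nM in the dispensed reagent) in 20 mM phosphate pH 7.0 with 0.01% (detergent screen) or 0.0001% Triton X-100 was preincubated with compounds for 15 min at room temperature. Nitrocefin was then added from an 800 uM solution, and hydrolysis was followed at 480 nm.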
AmpC inh detg: inhibitors of E. coli AmpC beta-lactamase with detergent. AID 485294. AmpC hydrolysis of nitrocefin, absorbance 480 nm, 0.01% Triton. hit rate 0.041% among 370,000. P00811. Potency, µM (series often up to 114 µM), for the others: top-dose activity change, negative = inhibition, most hits filed as inhibitors;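 further: potency means the concentration at half of the fitted maximal effect; 0% = no-compound wells and -100% = no-enzyme wells; nearly all actives have a fitted effect of over 25% in size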
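20 mM phosphate pH 7.0 + 0.01% (detergent screen) or 0.0001% Triton X-100; 5.3 nM AmpC reagent; cpd preinc 15 min RT; nitrocefin (800 uM stock) to start; A480 q20 s × 4 min; Activity was normalised to no-enzyme and no-compound control wells.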
NS1 function inh: inhibitors of influenza NS1 protein function. Potency, µM (highest dose often 46.1 µM), for the others: top-dose activity, positive = more growth. hit rate 0.4% among 270,000. AID 2326; calls by dose curve; further: potency means the concentration at half of the fitted maximal effect; actives are rising curves; nearly all actives have a fitted effect of over 50% in size
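OD600 was taken as the measure of yeast growth restored by compound in an NS1-expressing S. cerevisiae strain. Cells had been washed out of glucose medium and diluted 1:100 into galactose -URA medium, pH 6.0.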
The depositor's hits bear a star. Unless noted, the call rests on the fitted dose curve; in most records, active means well fitted curve in the direction sought with a large enough effect; inconclusive means small, poorly fitted or top-dose-only effect, or another doubt; inactive means no such curve, though single readings can be large; an effect the other way counts as inactive or inconclusive.

What do the screens show for `CCCCc1ccc(NC(=O)CSc2nnc3[nH]c(=O)cc(C)n23)cc1`?
AmpC inh detg: 4%

How did COc1ccccc1NC(=O)CSc1nc(N)cc(N)n1 do in these assays?
Shiga toxin inh: -5; CHX counter: -1; AmpC no deterg: -22%; AmpC inh detg: inconclusive; NS1 function inh: inconclusive

Results for O=C(C1CCCN(S(=O)(=O)c2cccc3nonc23)C1)N1CCN(c2ccccc2Cl)CC1 (stereo not drawn) ?
Shiga toxin inh: -18; CHX counter: -4; AmpC no deterg: 33%; AmpC inh detg: 6%; NS1 function inh: inconclusive

What do the screens show for `CCN(CC)CCN1C(=O)C(=O)/C(=C(/O)c2ccc(OC(C)C)cc2)C1c1cccs1` (stereo not drawn)?
Shiga toxin inh: 85*; CHX counter: 45*; AmpC no deterg: -5%; AmpC inh detg: -2%; NS1 function inh: 0%

How did COC(=O)c1scc(-c2ccc(C)cc2)c1S(=O)(=O)Nc1cc(C)ccc1OC do in these assays?
AmpC inh detg: 21%

What do the screens show for `Cc1ccc(S(=O)(=O)N2CCC(C(=O)Nc3ccc(C)c(Cl)c3)CC2)cc1`?
AmpC inh detg: -2%

Results for CCOC(=O)c1ccc2[nH]c3c(c2c1)CCCC3C(=O)OCC (stereo not drawn) ?
Shiga toxin inh: 20; CHX counter: 4; AmpC no deterg: -1%; AmpC inh detg: -12%; NS1 function inh: -17%

Results for O=C(/C=C/c1ccc(O)c(O)c1)c1ccc(S(=O)(=O)N2CCCCCC2)cc1 ?
Shiga toxin inh: 31; CHX counter: -1; AmpC no deterg: 25µM*; AmpC inh detg: inconclusive; NS1 function inh: 0%

Results for COc1ccc(-n2nc(C(=O)NCC(=O)N3CCC4(CC3)OCCO4)c3ccccc3c2=O)cc1OC ?
Shiga toxin inh: 37; CHX counter: 17*; AmpC no deterg: 44%; AmpC inh detg: 0%; NS1 function inh: -1%

What do the screens show for `O=c1c2sccc2nc(SCc2cc(=O)n3cc(Cl)ccc3n2)n1Cc1ccccn1`?
Shiga toxin inh: 82*; CHX counter: 41*; AmpC no deterg: -24%; AmpC inh detg: 1%

What do the screens show for `O=C(CSCc1ccc(F)cc1)N1CCN(c2ccc(Cl)cc2)CC1`?
AmpC inh detg: -9%

Results for CCn1cc(CN2CCCC(C(=O)Nc3cccc(-c4cc5ccccc5[nH]4)c3)C2)c(C)n1 (stereo not drawn) ?
Shiga toxin inh: -7; CHX counter: 0; AmpC no deterg: 83%; AmpC inh detg: -17%; NS1 function inh: 17%

What do the screens show for `CC(=O)c1sc(NC(=O)c2ccccc2)nc1-c1ccccc1`?
Shiga toxin inh: 96*; CHX counter: 57*; AmpC no deterg: -26%; AmpC inh detg: 2%

What do the screens show for `O=C(Nc1cccnc1Cl)c1cc2ccccc2o1`?
Shiga toxin inh: 66*; CHX counter: 38*; AmpC no deterg: -3%; AmpC inh detg: -6%; NS1 function inh: -6%

What do the screens show for `Cc1ccc(C)c(NC(=O)Cn2cc(C(=O)C3CC3)c3ccccc32)c1`?
Shiga toxin inh: -11; CHX counter: 10; AmpC no deterg: -27%; AmpC inh detg: -7%; NS1 function inh: -22%

What do the screens show for `COc1ccc(C2CC2/C(=N/OC(=O)c2cccs2)c2ccccc2)cc1` (stereo not drawn)?
Shiga toxin inh: 45; CHX counter: 29*; AmpC no deterg: -35%; AmpC inh detg: -4%; NS1 function inh: -15%

How did O=c1c2cc(Br)ccc2nc(-c2ccccc2)n1O do in these assays?
Shiga toxin inh: 15; CHX counter: 11*; AmpC no deterg: -7%; AmpC inh detg: -1%; NS1 function inh: -96%

How did Clc1ccc(/C=C/c2ncc[nH]2)c(Cl)c1 do in these assays?
Shiga toxin inh: 65*; CHX counter: 46*; AmpC no deterg: -25%; AmpC inh detg: 2%; NS1 function inh: -79%

What do the screens show for `C=C1C=CS(=O)(=O)N(C(C)C(=O)OC)C1` (stereo not drawn)?
Shiga toxin inh: -9; CHX counter: 0

What do the screens show for `O=C(CSc1nc(=O)n(CCN2CCOCC2)c2c1CCCC2)Nc1ccc(F)cc1F`?
AmpC no deterg: 50%; AmpC inh detg: inconclusive

What do the screens show for `CC1CCN(C(=O)c2ccc(CS(=O)(=O)Cc3ccccc3)cc2)CC1`?
Shiga toxin inh: -10; CHX counter: 2; AmpC no deterg: 21%; AmpC inh detg: 2%; NS1 function inh: 3%

Results for COc1ccccc1C(=O)COC(=O)c1ccccc1O ?
Shiga toxin inh: 95*; CHX counter: 31*; AmpC no deterg: -31%; AmpC inh detg: -8%

Results for O=C(COC(=O)c1ccc(S(=O)(=O)C(F)F)cc1)Nc1ccccc1C(=O)NC1CC1 ?
AmpC no deterg: -7%; AmpC inh detg: 2%

What do the screens show for `COc1ccc(NC(=O)CN(C)C(=O)CN2C(=O)c3ccc([N+](=O)[O-])cc3C2=O)cc1`?
Shiga toxin inh: -6; CHX counter: -2; AmpC no deterg: -42%; AmpC inh detg: -7%; NS1 function inh: -5%

What do the screens show for `O=C(NCCc1ccc(Cl)cc1)c1ccc2c(c1)OCCO2`?
CHX counter: 42*; AmpC no deterg: -18%; AmpC inh detg: -11%; NS1 function inh: 0%

How did CC(C)N(Cc1ccccc1)C(=O)COC(=O)/C=C/c1cnc2ccccc2n1 do in these assays?
Shiga toxin inh: 50; CHX counter: 21*; AmpC no deterg: 18%; AmpC inh detg: 3%; NS1 function inh: 3%

What do the screens show for `COc1cc(/C=N\NC(=O)c2ccc(-c3ccccc3)cc2)cc(OC)c1O`?
Shiga toxin inh: 15; CHX counter: 15*; AmpC no deterg: 90%; AmpC inh detg: -6%; NS1 function inh: 20%

Results for CC(C)C(=O)N1CCC(Cc2ccccc2)CC1 ?
Shiga toxin inh: -10; CHX counter: -3; AmpC no deterg: 1%; AmpC inh detg: 1%; NS1 function inh: 4%

What do the screens show for `Cc1ccc(C(=O)/C=C/c2ccc(-c3ccccc3[N+](=O)[O-])o2)cc1`?
Shiga toxin inh: -4; CHX counter: -1; AmpC no deterg: -39%; AmpC inh detg: -6%; NS1 function inh: 9%

How did O=C(NCc1ccccn1)c1cccs1 do in these assays?
Shiga toxin inh: 12; CHX counter: 2; AmpC no deterg: -38%; AmpC inh detg: -5%; NS1 function inh: 7%

Results for Nc1c(/C=C2/C=CC(=O)C(O)=C2)c(=O)nc2sc(CC(=O)N3CCCC3)nn12 ?
Shiga toxin inh: -9; CHX counter: 6; AmpC no deterg: -17%; AmpC inh detg: 2%; NS1 function inh: 26%

What do the screens show for `C(=N\Nc1ccccc1)/c1ccc(N2CCOCC2)cc1`?
Shiga toxin inh: 69*; CHX counter: 48*; AmpC no deterg: -26%; AmpC inh detg: -1%; NS1 function inh: -13%

Results for COc1cccc(CN2CCNC(=O)C2CC(=O)N(C)CCC2CCOCC2)c1OC (stereo not drawn) ?
Shiga toxin inh: 12; CHX counter: -3; AmpC no deterg: 50%; AmpC inh detg: 3%; NS1 function inh: -4%

What do the screens show for `Cn1nc2c3ccccc3n(Cc3ccccc3)c2nc1=S`?
Shiga toxin inh: 121*; CHX counter: 41*; AmpC no deterg: -23%; AmpC inh detg: -1%; NS1 function inh: -2%
